Experimental data reported in PubChem BioAssay (Tox21).
Inconclusive results are not listed. Calls of active or inactive are those of the source. Unless noted, calls follow the shape of the dose curve; as a rule, active = well fitted curve in the direction sought with a large enough effect in the repeat runs; inconclusive = weak or mixed curves; inactive = no such curve, though single readings can be large; an effect the other way counts as inactive or inconclusive.

Assays:
[1] = qHTS assay to identify small molecule agonists of the RXR signaling pathway - cell viability counter screen (AID 1159529); also: series mostly up to about 77 µM; nearly all actives have a fitted effect of over 50% in size
Outline: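 Cell viability is measured by CellTiter-Glo luminescence, 30 min at room temperature, in wells already read for beta-lactamase. Engineered HEK 293T cells (RXR-alpha-UAS-bla) are dosed 16 hr at 37 C. Tetraoctyl ammonium bromide serves as positive control.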

[2] = qHTS assay to identify small molecule antagonists of the retinoid acid receptor (RAR) signaling pathway - cell viability counter screen (AID 1159551); also: nearly all actives have a fitted effect of over 35% in size
Outline: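 Retinol-stimulated (1 uM final) C3RL4 cells, compound 6 h, 37 C; readout CellTiter-Glo luminescence (ATP) after 30 min RT incubation.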

[3] = qHTS assay to identify small molecule antagonists of the retinoic acid receptor (RAR) signaling pathway (AID 1159552; also: nearly all actives have a fitted effect of over 50% in size)
Outline: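 Quantitative HTS in C3RL4 RARE-luciferase reporter cells. Compounds were added with 1 uM (final) retinol; luminescence was read after 6 hr.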

[4] = qHTS assay to identify small molecule agonists of the retinoic acid receptor (RAR) signaling pathway (AID 1159553)
Outline: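 Reporter readout comes from luciferase under RARE control in C3RL4 cells; compound exposure lasts 6 hr at 37 C in 5% CO2, and luminescence is recorded following a 30 min room-temperature incubation with reagent.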

[5] = qHTS assay to identify small molecule antagonists of the estrogen related receptor (ERR) signaling pathway from Tox21 library - cell viability counter screen (AID 1224834); also: nearly all actives have a fitted effect of over 30% in size
Outline: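 After 17.5 h of compound exposure at 37 C, ERR cells are incubated with CellTiter-Fluor for 30 min and fluorescence intensity serves as the viability measure.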

[6] = target: Luciferin 4-monooxygenase (Photinus pyralis) (UniProt P08659); assay: qHTS assay to identify small molecule inhibitors of firefly luciferase (AID 1224835); also: series mostly up to about 120 µM; nearly all actives have a fitted effect of over 25% in size
Luciferin 4-monooxygenase (Photinus pyralis), sequence (P08659 whole entry, looked up): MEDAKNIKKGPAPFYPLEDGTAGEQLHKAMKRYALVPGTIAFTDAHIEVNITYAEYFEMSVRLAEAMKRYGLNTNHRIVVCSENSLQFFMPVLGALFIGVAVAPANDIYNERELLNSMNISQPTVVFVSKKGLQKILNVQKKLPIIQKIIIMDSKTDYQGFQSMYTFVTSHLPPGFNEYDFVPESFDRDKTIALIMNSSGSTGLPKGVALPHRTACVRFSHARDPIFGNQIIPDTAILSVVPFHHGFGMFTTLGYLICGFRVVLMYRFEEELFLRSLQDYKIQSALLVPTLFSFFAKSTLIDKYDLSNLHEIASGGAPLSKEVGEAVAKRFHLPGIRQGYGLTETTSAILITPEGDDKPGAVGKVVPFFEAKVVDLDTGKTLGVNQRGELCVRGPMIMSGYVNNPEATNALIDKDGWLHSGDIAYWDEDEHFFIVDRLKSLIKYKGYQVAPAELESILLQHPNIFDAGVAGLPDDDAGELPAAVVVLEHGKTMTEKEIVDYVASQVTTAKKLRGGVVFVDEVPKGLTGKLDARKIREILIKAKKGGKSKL
Outline: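 Biochemical qHTS: compounds run as interplate titrations against purified firefly enzyme, with D-luciferin and ATP each at its KM concentration. Light output recorded by CCD imaging.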

[7] = qHTS assay to identify small molecule agonists of the constitutive androstane receptor (CAR) signaling pathway - cell viability counter screen (AID 1224836); also: series mostly up to about 92 µM; nearly all actives have a fitted effect of over 45% in size
Outline: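 Counter screen multiplexed with the CAR reporter readout: HepG2 cells co-transfected with hCAR and the CYP2B6-2.2kb construct receive a 15-concentration compound series and 0.75 uM PK11195 (final), then CellTiter-Fluor fluorescence is read after 23 h.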

[8] = qHTS assay to identify small molecule antagonists of the constitutive androstane receptor (CAR) signaling pathway - cell viability counter screen (AID 1224837); also: series mostly up to about 92 µM; nearly all actives have a fitted effect of over 45% in size
Outline: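 Counter screen run in HepG2-CYP2B6-hCAR cells: 4 hr settle, compound titration (15 concentrations) with 50 nM CITCO, 23 hr at 37 C/5% CO2, CellTiter-Fluor fluorescence.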

[9] = target: Nuclear receptor subfamily 1 group I member 3 (Homo sapiens) (UniProt Q14994); assay: qHTS assay to identify small molecule antagonists of the constitutive androstane receptor (CAR) signaling pathway (AID 1224838);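 also: HepG2 cells stably expressing hCAR with CYP2B6 luciferase reporter stimulated by CITCO; nearly all actives have a fitted effect of over 40% in size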
Nuclear receptor subfamily 1 group I member 3 (Homo sapiens), sequence (Q14994 whole entry, looked up): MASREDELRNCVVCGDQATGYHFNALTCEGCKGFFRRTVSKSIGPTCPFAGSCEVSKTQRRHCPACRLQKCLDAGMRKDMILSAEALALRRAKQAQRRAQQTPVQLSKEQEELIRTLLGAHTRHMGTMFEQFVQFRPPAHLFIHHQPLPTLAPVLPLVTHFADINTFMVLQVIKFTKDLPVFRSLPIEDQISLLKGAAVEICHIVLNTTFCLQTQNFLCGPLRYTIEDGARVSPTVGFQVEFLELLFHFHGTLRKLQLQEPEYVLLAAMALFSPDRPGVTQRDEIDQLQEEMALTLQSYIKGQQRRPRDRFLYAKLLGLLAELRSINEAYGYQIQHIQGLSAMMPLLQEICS
Outline: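 Cell line: HepG2 double-stable for hCAR and CYP2B6-2.2kb reporter. Agonist: CITCO, 50 nM final. Compounds: 15 concentrations, 24 h, 37 C. Detection: ONE-Glo luminescence.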

[10] = target: Nuclear receptor subfamily 1 group I member 3 (Homo sapiens) (UniProt Q14994); assay: qHTS assay to identify small molecule agonists of the constitutive androstane receptor (CAR) signaling pathway (AID 1224839); also: series mostly up to about 92 µM; nearly all actives have a fitted effect of over 15% in size
Outline: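 A 15-concentration quantitative screen uses HepG2 cells co-transfected stably with human CAR and CYP2B6-2.2kb reporter. Treatment lasts 24 h with 0.75 uM PK11195 final present; ONE-Glo luminescence is the signal.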

[11] = qHTS assay to identify small molecule antagonists of the estrogen related receptor signaling pathway with the pleiotropic PPARgamma coactivator (PGC) from Tox21 10K library - cell viability counter screen (AID 1224840; active = well fitted cell-killing curve with a large enough effect in the repeat runs, not every such curve was filed as active; also: nearly all actives have a fitted effect of over 40% in size)
Outline: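 Following seeding of 2,000 PGC/ERR cells/well and 6 hours' incubation, test compounds were delivered in DMSO. The plates then sat 17.5 hours at 37 C before a fluorogenic live-cell protease reagent (CellTiter-Fluor) was read after 30 min.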

[12] = qHTS assay to identify small molecule antagonists of the estrogen related receptor signaling pathway with the pleiotropic PPARgamma coactivator (PGC) from Tox21 10K library (AID 1224841; call rule not given here; also: series mostly up to about 92 µM; actives are mostly falling curves and most rising ones were filed inactive; nearly all actives have a fitted effect of over 50% in size)
Outline: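 qHTS antagonist format: PGC/ERR cells, 2k/well, compound in DMSO by pin transfer after 6 h attachment, 18 h treatment at 37 C, One-Glo luminescence read at 30 min.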

[13] = qHTS assay to identify small molecule agonists of the estrogen related receptor signaling pathway with the pleiotropic PPARgamma coactivator (PGC) from Tox21 10K library (AID 1224842); also: nearly all actives have a fitted effect of over 15% in size
Outline: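 PGC/ERR reporter cell line, 2,000 cells per well, incubated 6 h at 37 C before 23 nL compound in DMSO was added. After 18 h at 37 C, One-Glo luminescence read following 30 min at room temperature.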

[14] = target: Thyrotropin receptor (Homo sapiens) (UniProt P16473); assay: qHTS assay to identify small molecule agonists of the thyroid stimulating hormone receptor (TSHR) signaling pathway (AID 1224843; calls by dose curve; also: nearly all actives have a fitted effect of over 45% in size)
Thyrotropin receptor (Homo sapiens), sequence (P16473 whole entry, looked up): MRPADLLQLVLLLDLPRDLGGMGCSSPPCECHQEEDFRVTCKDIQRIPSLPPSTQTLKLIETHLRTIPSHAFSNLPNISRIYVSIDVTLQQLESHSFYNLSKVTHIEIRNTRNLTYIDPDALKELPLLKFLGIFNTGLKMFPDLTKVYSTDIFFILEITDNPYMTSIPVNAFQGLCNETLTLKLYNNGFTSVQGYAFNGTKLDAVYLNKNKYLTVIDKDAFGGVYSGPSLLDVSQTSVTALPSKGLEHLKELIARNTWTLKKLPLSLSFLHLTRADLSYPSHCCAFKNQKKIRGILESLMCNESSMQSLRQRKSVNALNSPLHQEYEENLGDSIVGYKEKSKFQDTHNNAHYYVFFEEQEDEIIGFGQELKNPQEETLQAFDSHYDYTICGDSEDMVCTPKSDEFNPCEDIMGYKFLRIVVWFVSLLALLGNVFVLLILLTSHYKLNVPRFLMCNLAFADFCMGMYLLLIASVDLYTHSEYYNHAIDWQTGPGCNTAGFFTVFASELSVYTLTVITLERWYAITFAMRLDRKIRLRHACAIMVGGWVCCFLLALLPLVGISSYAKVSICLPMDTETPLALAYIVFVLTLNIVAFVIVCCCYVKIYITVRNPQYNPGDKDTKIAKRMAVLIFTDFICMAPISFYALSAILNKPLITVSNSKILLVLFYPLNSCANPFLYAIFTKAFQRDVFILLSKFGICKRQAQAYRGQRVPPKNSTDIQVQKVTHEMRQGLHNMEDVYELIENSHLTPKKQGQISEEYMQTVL
Outline: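 Steps: seed 800 TSHR-HEK293 cells per well; add test compound and hold 30 min at ambient temperature; dispense cAMP-d2 then anti-cAMP cryptate; incubate 1 h at ambient; measure fluorescence intensity.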

Measured: Potency

OCCCC1CCCCC1
inactive: all assays above

CO[C@]12C[C@@H](COC(=O)c3cncc(Br)c3)CN(C)[C@@H]1Cc1cn(C)c3cccc2c13
not listed: [3]
inactive: all other assays above

CN(C)CCCNCCCN(C)C
inactive: all assays above

O=C(CCCN1CCN(c2ccccn2)CC1)c1ccc(F)cc1
not listed: [3]
inactive: all other assays above

CC(C)CCCC(C)N (centres undefined)
inactive: all assays above

CC(=O)OCC(=O)[C@@]1(O)CCC2C3CCC4=CC(=O)CC[C@]4(C)C3[C@@H](O)C[C@@]21C (some centres undefined)
not listed: [6]
inactive: all other assays above

CCOc1ccc(C(=O)OCCN(CC)CC)cc1
not listed: [4]
inactive: all other assays above

CC1(C)CO[C@@H](CC(=O)O)CN1
inactive: all assays above

CCCCCSCCCCC
not listed: [4] | [6]
inactive: all other assays above

CCCCCCCCCCCCN(CCCCCCCCCCCC)CCCCCCCCCCCC
inactive: all assays above

CCC(=O)OC(C)c1ccccc1 (centres undefined)
not listed: [4] | [6]
inactive: all other assays above

CCc1cccc2c(CCO)c[nH]c12
inactive: all assays above

CCC=O
inactive: all assays above

N=C(N)c1ccc2cc(OC(=O)c3ccc(N=C(N)N)cc3)ccc2c1
not listed: [3] | [14]
inactive: all other assays above

Cc1c(NC(C)C)c(=O)n(-c2ccccc2)n1C
not listed: [6]
inactive: all other assays above
